Laboratory results from PubChem BioAssay AID485270 (The Scripps Research Institute Molecular Screening Center, 2010).
Screen size: about 330,000 compounds; about 5,800 (1.8%) were called active. No stated cut-off is given here; in the data, active means inhibition mostly above about 38% (no sharp cut-off); inactive means mostly below about 40%. The full list was thinned out, with actives kept by preference.

molecular target: Orexin/Hypocretin receptor type 1 (Homo sapiens) (UniProt O43613); experiment: antagonists of human orexin 1 receptor (OX1R) (AID 485270); details: OX1R-expressing cells, FRET antagonist read-out; at 6.6 µM; active compounds read high;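 further: 0% = agonist challenge alone and 100% = reference antagonist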
Sequence (O43613 whole entry, looked up): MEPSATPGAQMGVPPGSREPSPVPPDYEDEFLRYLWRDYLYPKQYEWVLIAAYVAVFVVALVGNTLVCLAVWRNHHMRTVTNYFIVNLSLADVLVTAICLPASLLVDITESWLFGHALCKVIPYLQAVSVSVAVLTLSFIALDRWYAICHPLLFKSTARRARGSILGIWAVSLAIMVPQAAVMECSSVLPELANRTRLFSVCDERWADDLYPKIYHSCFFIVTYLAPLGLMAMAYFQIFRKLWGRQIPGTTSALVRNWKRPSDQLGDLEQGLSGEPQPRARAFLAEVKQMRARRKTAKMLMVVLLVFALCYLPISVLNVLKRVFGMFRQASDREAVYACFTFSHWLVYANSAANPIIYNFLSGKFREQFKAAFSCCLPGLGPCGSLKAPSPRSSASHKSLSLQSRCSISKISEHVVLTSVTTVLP

inhibition, active:
COc1ccc(C(=O)NC2CC(C)(C)Cc3c2cnn3-c2ccccc2C)o1 (stereo not drawn) 71.7%
Cc1sc(NC(=O)C2C3CCC(O3)C2C(=O)O)c(C(=O)OC(C)C)c1-c1ccc(Cl)cc1 (stereo not drawn) 76%
CN(C(=O)CSc1nnc(-c2n[nH]c3ccccc23)o1)c1ccccc1 91.9%
COc1ccc(-c2csc3nc(-c4ccccc4F)oc(=O)c23)cc1OC 46.9%
COc1cccc(/C=N/Nc2cc(C)nc(-c3ccccc3O)n2)c1O 107%
CC(C)CC[n+]1ccn(C2=C([O-])c3ccccc3C(=O)/C2=N\S(=O)(=O)c2ccccc2)c1 79.9%
O=C(CN1C(=O)NC(Cc2ccccc2)(Cc2ccccc2)C1=O)NCC1CCCCC1 42.4%
NS(=O)(=O)c1ccc(CCNC(=O)c2ccc([N+](=O)[O-])cc2[N+](=O)[O-])cc1 138%
COc1cccc(C(=O)NC(=O)Nc2nc(C)cc(C(F)(F)F)n2)c1 64.4%
CC(=O)Oc1ccccc1C(=O)Nc1ncc([N+](=O)[O-])s1 86%
Cc1cc[n+](-c2[nH]c(=O)sc2/C=N/NC(=O)c2ccccc2[O-])cc1C 67.1%
CN1C(=O)/C(=C\c2cc(Br)cs2)c2ccccc21 63.8%
O=C(NCc1ccccc1)c1onc(CSc2nc3ccccc3[nH]2)c1C(=O)NCc1ccccc1 71.2%
O=C(C1CCCN(S(=O)(=O)c2ccc([N+](=O)[O-])cc2)C1)N1CCCCC1 (stereo not drawn) 66.7%
NS(=O)(=O)c1ccc(CNC(=O)c2ccc(Cl)cc2[N+](=O)[O-])cc1 70.7%
O=C(Nc1ccc2sc3ccccc3c(=O)c2c1)c1ccccc1Cl 86.1%
c1ccc(-c2nc(NCc3ccco3)c3ccccc3n2)cc1 81.6%
Cc1cc(C)nc(N/N=C/c2ccc([N+](=O)[O-])o2)n1 60.5%

inhibition, inactive:
COc1ccc(CCn2c(=N)c(C(=O)NCC3CCCO3)cc3c(=O)n4cccc(C)c4nc32)cc1OC (stereo not drawn) 10.8%
O=C(Nc1cccc(S(=O)(=O)N2CCCC2)c1)c1cncc(Br)c1 -1.91%
C[C@@H](CN1CCC[C@H]1CN1C(N)=NC[C@@H]1Cc1ccccc1)N1C[C@@H](Cc2ccccc2)N(CCCC2CCCC2)C1=N 11.4%
C=C(C)C(=O)Nc1cccc(C(C)=O)c1 8.59%
CCOC(=O)C1=C(C)N(C[C@@H]2CC[C@@H](Cc3ccc(-c4ccccc4)cc3)O2)C(=O)NC1c1ccc([N+](=O)[O-])cc1 (stereo partly drawn) 5.68%
COc1ccc2[nH]c3c(c2c1)CCN1C(=O)C(CC(=O)NCCCN(C)C)C[C@H](C(=O)N2CCOCC2)[C@@]31CCC1CCCC1 (stereo partly drawn) -1.98%
CCOc1ccc(OCC)c(NC(=O)CN(C)S(=O)(=O)c2cccc3nsnc23)c1 41.7%
Cc1noc(C)c1S(=O)(=O)N(CC(=O)Nc1ccc2c(c1)OCCO2)c1ccc(C(C)C)cc1 23.3%
CN(C)C(=O)CCc1ccc2c3c([nH]c2c1)[C@]1(CCc2ccccc2)[C@@H](C(=O)N2CCCCC2)C[C@H](CC(=O)NCCC2=CCCCC2)C(=O)N1CC3 10.4%
CC1(C)C/C(=N/Nc2ccc([N+](=O)[O-])cc2[N+](=O)[O-])C(C)(C)O1 7.54%
CC(NC(=O)COC(=O)CCC(=O)c1ccc(Cl)cc1)c1ccccc1 (stereo not drawn) 10.1%
Cc1ccc(C)c(N2CCN(C(=O)CCc3nc(-c4cccc(C(F)(F)F)c4)no3)CC2)c1 5.16%
COc1cccc(N2CCN(C(=O)C3CCCN(S(=O)(=O)c4cnc[nH]4)C3)CC2)c1 (stereo not drawn) 4.15%
CCC(CO)Oc1cc(NC(=O)c2cccc3ccccc23)c2ncn(C(C)C)c2c1 (stereo not drawn) 12.5%
COc1ccc(-c2sc3ccc(OC)cc3c2C#Cc2ccccn2)cc1 8.84%
CC(=O)NC(=S)Nc1ccc(NC(=S)NC(=O)c2ccc([N+](=O)[O-])cc2)cc1 8.98%
Cc1ccc(NC(=O)CN(C)CC(=O)Nc2cccc(F)c2)cc1[N+](=O)[O-] 30%
CCOc1ccc(Br)cc1S(=O)(=O)Nc1ccc(S(=O)(=O)Nc2cc(C)on2)cc1 -0.05%
Cc1cc(C)c(C#N)c(SCc2ccccc2C(=O)O)n1 27.5%
Cc1ccc2c(c1)c1ncn(CCC3=CCCCC3)c(=O)c1n2C 18.4%
CN1OC(COC(=O)c2ccc(Cl)cc2)CC1c1ccccc1 (stereo not drawn) -0.66%
Cc1cc(CO)nn1-c1ccc([N+](=O)[O-])cc1 46.5%
CC(=O)Nc1ccc(S(=O)(=O)N2CCN(c3ccc([N+](=O)[O-])c(NCCN4CCOCC4)c3)CC2)cc1 24.8%
Cc1c(C(=O)OC(C)C)sc(NC(=O)c2cccnc2)c1C#N 54.5%
Cc1ccc(NS(=O)(=O)c2ccc(C(C)C)cc2)cc1S(=O)(=O)N1CCOCC1 1.43%
Cc1cccc(C(=O)N[C@H](C(=O)NCc2cccs2)C(C)C)c1 11.5%
O=C(Nc1ccc(-n2cccn2)cc1)C1CCN(Cc2ccsc2)CC1 -0.73%
CN(C(=O)c1cccc(NC(=O)C2CCN(C(=O)OC(C)(C)C)CC2)c1)C1CCC1 5.08%
COc1cc(OC)cc(-c2c(C#Cc3ccsc3)c3cc(-c4ccc(OC)cc4F)ccc3n2C)c1 9.29%
CC(C)Cc1nnc(NC(=O)CCc2ccccc2)s1 -12.6%
Cc1cc(N2CCCC2)ccc1NC(=O)COc1ccc(Cl)cc1 8.39%
CCc1ccccc1NC(=O)c1ccc2snnc2c1 19.6%
O=C(Nc1cc(S(=O)(=O)N2CCCCC2)ccc1Cl)C1COc2ccccc2O1 (stereo not drawn) 2.12%
COc1ccc2[nH]c(=O)c(CN(CC3CCCO3)C(=O)Nc3ccccc3)cc2c1 (stereo not drawn) 5.34%
COc1cc2ccccc2cc1C(=O)N1CCOCC1 9.14%
Cc1ccc(CNC(=O)c2ccc3c(c2)S(=O)(=O)c2ccccc2C3=O)cc1 61.7%
CC[C@]12c3[nH]c4ccc(Cl)cc4c3CCN1C(=O)[C@@H](CC(=O)NCCN1CCOCC1)C[C@@H]2C(=O)N1CCN(C(=O)C2CC2)CC1 3.88%
CCOc1ccc(N(CC)S(=O)(=O)c2cccc3nsnc23)cc1 21.1%
COC(=O)Cn1c(O)c(N=NC(=O)OC)c2ccccc21 41.9%
Cc1scc(C(=O)NNC(=S)NCc2ccccc2)c1C 11.1%
COc1ccc(CC(=O)N[C@@H]2c3cc(OC)c(OC)cc3C[C@H]2OCc2ccccc2)cc1 16%
c1ccc(-c2nnc(SCc3nc4ccccc4[nH]3)o2)cc1 16.7%
CC(=O)Nc1ccc(S(=O)(=O)NCCC(=O)N2CCN(c3ccccc3Cl)CC2)cc1 13.1%
O=C(O)c1ccc(NS(=O)(=O)c2ccc3c(c2)C(=O)c2cc(S(=O)(=O)Nc4ccc(C(=O)O)cc4)ccc2-3)cc1 18.6%
O=C(O)c1ccccc1CSc1nc2ccccc2s1 5.76%
Cc1cccc(NS(=O)(=O)c2ccc(C)c(C(=O)NCc3cccnc3)c2)c1 6.94%
CC(=O)Nc1ccc(S(=O)(=O)Nc2ccc(N3CCCCC3)cc2)cc1 16.6%
C=CC[C@@H](CC(=O)N[C@@H](CO)Cc1ccccc1)C(=O)NCCOC(=O)[C@@H](CC=C)CC(=O)OC(C)(C)C 14.3%
Cc1cc(NC(=O)CSCC(=O)NC(C)c2ccccc2)no1 (stereo not drawn) -1.97%
Clc1ccccc1SCc1nc2ccccc2[nH]1 24.1%
COc1ccc(NC(=O)C2CCCN(S(=O)(=O)c3cccc4cccnc34)C2)cc1 (stereo not drawn) 4.36%
COc1ccc(CNC(=O)C(NS(=O)(=O)c2cccc3nsnc23)C(C)C)cc1 (stereo not drawn) 26.5%
CC(=O)N(O)CCCCCNC(=O)CCC(=O)N(O)CCCCCNC(=O)CCC(=O)N(O)CCCCCNC(=O)CCC(=O)O 3.94%
COc1cccc(CC2(CO)CCCN(Cc3ccc(OC(F)F)cc3)C2)c1 (stereo not drawn) 13.4%
Cc1ccc(-n2nc3ccc(NC(=O)/C=C/c4ccco4)cc3n2)cc1C 21.4%
COc1ccc(C(CNC(=O)c2cccc(NS(=O)(=O)c3ccc(C)c(F)c3)c2)N2CCCC2)cc1 (stereo not drawn) 6.44%
Cc1cc(C)nc(NC(=O)Nc2ccccc2C(F)(F)F)n1 19.6%
CC(NS(=O)(=O)c1ccc(OCC(=O)N2CCCC2)cc1)c1ccccc1 (stereo not drawn) 2.37%
COc1ccc(NC(=O)C2COc3ccccc3O2)cc1 (stereo not drawn) 3.74%
COc1ccc2sc(-c3ccc(N(C)C)cc3)c(-c3ccc4cc[nH]c4c3)c2c1 9.19%
O=C(CNC(=O)c1ccccc1)Oc1ccc([N+](=O)[O-])cc1 19.6%
O=C(Nc1cccc(S(=O)(=O)N2CCOCC2)c1)C12CC3CC(CC(C3)C1)C2 4.36%
COc1ccccc1C(=O)COC(=O)COc1ccc(C#N)cc1 5.7%
COc1ccccc1N1CCN(C(=O)c2cc3c(-c4ccc(Cl)cc4)nn(C)c3s2)CC1 2.56%
COc1cc(/C=C/C(=O)OCC(=O)c2ccccc2)cc(OC)c1OC 7.01%
O=C(NCCN1CCOCC1)c1cc(-c2cccs2)nc2ccccc12 18.8%
COc1cccc(CNC(=O)COC(=O)CN2C(=O)NC3(CCCCC3C)C2=O)c1 (stereo not drawn) 4.53%
Cc1ccc(-c2noc(CSc3nnc(-c4ccccc4)n3C)n2)cc1 14.3%
C[C@@H]1CN([C@@H](C)CO)C(=O)c2cccc(NS(=O)(=O)c3ccc(F)cc3)c2O[C@H]1CN(C)C(=O)NC1CCCCC1 11.9%
Cc1ccc(C(=O)Nc2nnc(C3=COCCO3)o2)cc1C 9.95%
